USP8 block: inhibitors of human USP8 deubiquitinase; purified USP8, Ub-rhodamine cleavage fluorescence, 30 min; inhibition, % at 20 µM; Ubiquitin carboxyl-terminal hydrolase 8 (Homo sapiens), P40818; actives 4.2% (n = 47,000)
OTUD3 block: inhibitors of human OTUD3 deubiquitinase; inhibition, % at 25 µM; actives 0.7% (n = 47,000); AID 1645858, 2021; OTU domain-containing protein 3 (Homo sapiens), Q5T2D3; purified OTUD3, Ub-rhodamine fluorescence, 2 h
USP30 inh: inhibitors of human USP30 deubiquitinase. Ubiquitin carboxyl-terminal hydrolase 30 (Homo sapiens), Q70CQ3. purified USP30, Ub-rhodamine cleavage fluorescence. inhibition, % at 25 µM. actives 5.3% (n = 47,000)
USP17 inh: inhibitors of human USP17 deubiquitinase; inhibition, % at 50 µM; AID 1645855, 2021; purified USP17, Ub-rhodamine cleavage fluorescence, 3 h; actives 6.5% (n = 47,000)
Target sequence (A8MUK1 whole entry, looked up): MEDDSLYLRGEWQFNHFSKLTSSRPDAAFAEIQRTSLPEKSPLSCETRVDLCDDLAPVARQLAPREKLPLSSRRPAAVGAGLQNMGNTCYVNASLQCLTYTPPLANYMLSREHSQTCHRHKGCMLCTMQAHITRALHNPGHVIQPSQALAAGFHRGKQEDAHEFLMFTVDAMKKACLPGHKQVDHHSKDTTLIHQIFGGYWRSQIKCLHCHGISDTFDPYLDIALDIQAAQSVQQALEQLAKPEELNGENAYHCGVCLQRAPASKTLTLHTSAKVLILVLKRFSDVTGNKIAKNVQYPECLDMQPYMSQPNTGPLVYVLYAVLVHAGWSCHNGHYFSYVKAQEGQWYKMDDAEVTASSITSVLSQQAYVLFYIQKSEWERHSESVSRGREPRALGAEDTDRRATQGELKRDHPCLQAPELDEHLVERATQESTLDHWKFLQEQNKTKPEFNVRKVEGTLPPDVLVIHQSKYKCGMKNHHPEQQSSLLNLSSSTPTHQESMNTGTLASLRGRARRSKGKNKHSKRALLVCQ
USP28 inh: inhibitors of human USP28 deubiquitinase. inhibition, % at 25 µM. Ubiquitin carboxyl-terminal hydrolase 28 (Homo sapiens), Q96RU2. purified USP28, Ub-rhodamine cleavage fluorescence, 30 min. actives 3% (n = 47,000). AID 1645857, 2021
* marks the source's active call; other numbers are inactive results; i = inactive; . = no result shown. Sampled rows, rich in hits. Any-hit rate of the full collection: about 13%. Rule as the data show it: active = inhibition above about 30%; inactive = the rest.

SMILES | USP8 block | OTUD3 block | USP30 inh | USP17 inh | USP28 inh
O=C(Nc1ccc2c(c1)OCCO2)C1CN(C(=O)c2ccc3c(c2)OCO3)C1 | -11.1 | 7.0 | 5.2 | -0.3 | 43.2*
Cc1ccc(-c2nc3c(c(=O)c4ccccc4n3C)c(=O)n2-c2ccc(F)cc2)cc1 | -2.2 | -4.9 | 7.3 | 43.4* | -2.3
N#Cc1cccc(S(=O)(=O)N2CCCn3c(nc4ccccc43)C2)c1 | 7.7 | 10.8 | 9.3 | 7.6 | 5.2
COc1ccccc1NC(=O)CN1CCC2(CC1)CN(C(C)=O)Cc1cc(C)ccc1O2 | -10.8 | -15.7 | -40.3 | -110.9 | -17.4
CC1Cc2nc3ccccc3n2CCN1C(=O)c1ccc(C(=O)O)cc1 (configuration not stated) | -16.4 | -2.8 | -12.1 | . | -7.0
Cc1cc(=O)n2[nH]c(CNc3cccc(C(F)(F)F)c3)nc2n1 | 6.2 | 6.3 | 30.5* | 15.9 | 10.1
COC1C(O)=C2C(=O)O/C(C)=C/C=C/C=C/C=C/CC(c3ccccc3)NC(=O)/C=C/C=C/C=C\C=C\C2(C)C1O (configuration not stated) | -46.8 | 33.3* | -51.2 | 43.2* | 31.2*
Cc1ccc(Cl)cc1NC(=O)CN1CCN(c2nc3ccccc3s2)CC1 | -3.0 | 5.3 | 2.0 | 2.6 | 1.7
COCC1OC(OC2OCC3OC4(OC(C)C(O)(C(C)=O)C5OCOC54)O[C@H]3[C@H]2OC(=O)C(C)C)[C@@H](OC)[C@@H](O)C1O[C@@H]1O[C@H](C)[C@H](OC)[C@H](OC2O[C@H](C)C3OC4(C[C@@H](O)C(O[C@H]5C[C@@H](O)C(OC(=O)c6c(C)c(Cl)c(O)c(Cl)c6OC)[C@@H](C)O5)[C@@H](C)O4)O[C@@]3(C)[C@@H]2O)C1O (some centres not stated) | -4.3 | -8.2 | -22.3 | -5.9 | -8.6
CC(C)(C)c1ccc(S(=O)(=O)Nc2ccc(Cc3ccncc3)cc2)cc1 | -67.6 | -9.1 | 36.4* | -5.1 | 2.5
Cc1ccc(Nc2nc(C(=O)NCCCN3CCCC3=O)cc3occc23)cc1 | -0.9 | -29.1 | -185.1 | -36.6 | -36.4
CC(Oc1ccccc1)C(=O)NCc1cnn2ccccc12 (configuration not stated) | -26.8 | -4.8 | -26.0 | -13.1 | -8.6
CC(C)Oc1ccc(CSc2nc(N)c3c4c(sc3n2)COC(C)(C)C4)cc1 | 24.1 | 12.8 | 16.2 | 12.9 | 13.4
O=C(NC(Cc1ccccc1)c1nc2ccccc2[nH]1)c1ccc2ccccc2n1 (configuration not stated) | 11.6 | 6.4 | -8.5 | . | 14.0
Cc1cc(C)cc(NC(=O)C2C3C=CC4(O3)C2C(=O)N(Cc2ccc3c(c2)OCO3)C4C(=O)NC2CCCCC2)c1 (configuration not stated) | 4.4 | 7.9 | -34.4 | -11.7 | -5.6
O=C1CC(c2ccccc2)Cc2nc(Nc3cc(Cl)cc(Cl)c3)ncc21 (configuration not stated) | -2.5 | 5.7 | -4.8 | 32.9* | -8.8
CN1C(=O)OC[C@@H]2CCN(CC3CCOCC3)C[C@H]21 | 6.2 | 13.6 | 18.5 | 6.7 | 6.6
COc1ncccc1CN(C)C(=O)CCc1c[nH]c2ccccc12 | -0.2 | -2.0 | 0.3 | -2.5 | -0.3
O=C(Cn1c(COc2ccccc2)nc2ccccc21)Nc1cc(Cl)ccc1Cl | 55.5* | 5.3 | 0.1 | 9.5 | 6.3
O=C(CCc1ccccc1)N1CCN(c2cc(-c3cccnc3)[nH]n2)CC1 | 6.0 | 13.3 | 30.0* | 15.9 | 14.3
O=C(Nc1cc(F)c2nc(N3CCOCC3)ccc2c1)C1CC1 | 58.7* | 6.4 | -11.4 | 76.3* | 17.6
COc1ccc(Cn2c(N3CCCCC3)nc3c2c(=O)n(C)c(=O)n3C)cc1 | 8.7 | 11.9 | 26.3 | 14.7 | 10.7
Cc1ccc(Cl)cc1N1CCN(C(=O)CN2Cc3ccccc3C2=O)CC1 | 10.0 | 12.9 | 23.0 | 10.7 | 46.6*
NS(=O)(=O)c1ccc(NC(=O)C2Oc3ccccc3NC2=O)cc1 (configuration not stated) | -10.2 | -6.4 | -12.5 | -10.7 | -3.8
Cc1ccccc1CNC(=O)c1cc2occc2c(Nc2ccc(F)cc2)n1 | 55.4* | 8.4 | 2.6 | 22.8 | 20.3
SMILES | USP8 block | OTUD3 block | USP30 inh | USP17 inh | USP28 inh
CN1CCCN(C(=O)c2c3c(NCc4ccccc4)ncnc3n3ccccc23)CC1 | -19.2 | -85.5 | -410.7 | -102.8 | -119.8
CCc1ccc(-c2nc(SCC(=O)Nc3ccc4[nH]c(=O)[nH]c4c3)n[nH]2)cc1 | 3.7 | 22.3 | 58.1* | 36.7* | 23.2
CN(Cc1ccccc1F)C(=O)c1nc(-c2ccccc2)n(-c2ccccc2)n1 | 17.1 | 22.1 | 46.8* | 24.7 | 21.0
COc1ccc(S(=O)(=O)N2CCC(c3ncc(C)[nH]3)C2)cc1 (configuration not stated) | -31.1 | 12.0 | 31.0* | 11.5 | 8.7
CC(C)CC(=O)Nc1cc(F)c2nc(N3CCOCC3)ccc2c1 | 80.1* | -6.7 | -53.2 | 75.1* | -10.9
O=C(CCCn1c(=O)c2ccccc2n(CC(=O)NCc2ccccc2Cl)c1=O)NCc1ccc2c(c1)OCO2 | 72.5* | 26.2 | 66.3* | 27.1 | 32.6*
CN1CCC(NC(=O)C2CNC[C@H]2c2cccnc2)CC1 (some centres not stated) | -2.5 | -9.2 | -4.6 | -4.3 | -7.7
CC(C)=CCOc1ccc(C[C@H]2NC(=O)[C@@H](C)NC(=O)[C@@H](Cc3ccc(O)cc3)NC(=O)CNC(=O)[C@H](C)NC(=O)[C@H](Cc3ccccc3)OC2=O)cc1 | 17.8 | 0.0 | 5.4 | 13.3 | -2.6
CCCCc1nc2sc3c(SCC(=O)Nc4ccc(OC)cc4)ncnc3c2c2c1CCC2 | 15.8 | 14.5 | 47.6* | 24.8 | 28.5
Cc1c(N2CCN(C(=O)COc3ccccc3)CC2)c(=O)n(C)c(=O)n1-c1ccccc1 | -5.5 | 2.9 | -6.4 | -1.4 | 3.4

Compound activity deposited in PubChem by Buhrlage Lab, Dana-Farber Cancer Institute and Novartis Institutes for BioMedical Research (Cambridge, Mass).
